Several values for one entry are separate records, joined by “and”; a condition that tells them apart may be missing. Equal entries are not always repeated. About 83,000 compounds went through this panel and 20% of them were active in at least one assay; those are over-represented in the sample as a whole.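 Values shown are percent growth following 48 h exposure of cells in 96-well plates to a single concentration of compound; below 10 was considered active.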 Activity calls are given as the source filed them.
Experiments:
Assay in all cases: NCI-60 one-dose screen, 48 h (100 = growth as untreated, 0 = no growth, -100 = all killed)
Settings in all cases: 10 µM unless noted
SK-MEL-2 melanoma = test system: SK-MEL-2 melanoma
EKVX NSCLC = test system: EKVX NSCLC
SN12C renal = test system: SN12C renal
UO-31 renal = test system: UO-31 renal
TK-10 renal = test system: TK-10 renal
ACHN renal = test system: ACHN renal
A498 renal = test system: A498 renal
MOLT-4 leukemia = test system: MOLT-4 leukemia
SR leukemia = test system: SR leukemia
RPMI-8226 leukemia = test system: RPMI-8226 leukemia
OVCAR-8 ovarian = test system: OVCAR-8 ovarian
OVCAR-5 ovarian = test system: OVCAR-5 ovarian
OVCAR-4 ovarian = test system: OVCAR-4 ovarian
SK-OV-3 ovarian = test system: SK-OV-3 ovarian
IGROV1 ovarian = test system: IGROV1 ovarian
OVCAR-3 ovarian = test system: OVCAR-3 ovarian
HS 578T breast = test system: HS 578T breast
NCI/ADR-RES ovarian = test system: NCI/ADR-RES ovarian
CCRF-CEM leukemia = test system: CCRF-CEM leukemia
CAKI-1 renal = test system: CAKI-1 renal

| Compound | growth (SK-MEL-2 melanoma) | growth (EKVX NSCLC) | growth (SN12C renal) | growth (UO-31 renal) | growth (TK-10 renal) | growth (ACHN renal) | growth (A498 renal) | growth (MOLT-4 leukemia) | growth (SR leukemia) | growth (RPMI-8226 leukemia) | growth (OVCAR-8 ovarian) | growth (OVCAR-5 ovarian) | growth (OVCAR-4 ovarian) | growth (SK-OV-3 ovarian) | growth (IGROV1 ovarian) | growth (OVCAR-3 ovarian) | growth (HS 578T breast) | growth (NCI/ADR-RES ovarian) | growth (CCRF-CEM leukemia) | growth (CAKI-1 renal) |
| --- | --- | --- | --- | --- | --- | --- | --- | --- | --- | --- | --- | --- | --- | --- | --- | --- | --- | --- | --- | --- |
| O=C(CCl)c1ccc2c(c1)Nc1ccccc1S2 | 80.5% (inactive) and 72.5% (inactive) | 98.6% (inactive) | 104% (inactive) and 93.8% (inactive) | 97.7% (inactive) and 81% (inactive) | 95.5% (inactive) | 104% (inactive) and 92.4% (inactive) | 84.1% (inactive) and 77.2% (inactive) | 46.3% (inactive) and 48.5% (inactive) | 13.6% (inactive) and 6.19% (active) | 63.4% (inactive) and 52.1% (inactive) | 95.1% (inactive) and 88.7% (inactive) | 105% (inactive) and 117% (inactive) | 90.1% (inactive) and 83.4% (inactive) | 100% (inactive) and 99.3% (inactive) | 104% (inactive) and 93.3% (inactive) | 96.8% (inactive) and 71.6% (inactive) | 93% (inactive) and 106% (inactive) | 94.7% (inactive) and 95.9% (inactive) |  |  |
| CC(C(=O)O)n1cc(C#N)c(=O)[nH]c1=O (stereo not drawn) | 120% (inactive) and 102% (inactive) | 95.6% (inactive) and 110% (inactive) | 98.6% (inactive) and 96.1% (inactive) | 81.3% (inactive) and 82.4% (inactive) | 112% (inactive) and 110% (inactive) | 100% (inactive) and 96.5% (inactive) | 107% (inactive) | 90% (inactive) and 107% (inactive) | 93.5% (inactive) and 99.9% (inactive) | 106% (inactive) and 104% (inactive) | 103% (inactive) and 113% (inactive) | 94.8% (inactive) and 105% (inactive) | 108% (inactive) and 110% (inactive) |  | 101% (inactive) and 109% (inactive) | 116% (inactive) and 101% (inactive) | 114% (inactive) and 113% (inactive) | 106% (inactive) | 91.6% (inactive) and 103% (inactive) |  |
| Oc1c(CN2CCCCC2)ccc2cccnc12 | 96.9% (inactive) and 82.4% (inactive) | 71.3% (inactive) | 58.2% (inactive) and 59.2% (inactive) | 8.37% (active) and -0.287% (active) | 40.8% (inactive) and 48.7% (inactive) | 7.15% (active) and 9.28% (active) | 61.4% (inactive) and 62.9% (inactive) | 38.2% (inactive) and 36% (inactive) | 32.4% (inactive) and 33.2% (inactive) | 58.5% (inactive) | 33.1% (inactive) and 23.3% (inactive) | 68.9% (inactive) and 51.1% (inactive) | 29.3% (inactive) | 54.5% (inactive) and 50.8% (inactive) | 46% (inactive) and 55.3% (inactive) | 14.4% (inactive) and 52.7% (inactive) |  | 7.05% (active) and 4.34% (active) | 16.6% (inactive) |  |
| Nc1ccn(C2OC(CO)C(O)C2O)c(=O)n1 (stereo not drawn) |  | 99.2% (inactive) [middle of 4 runs] |  |  |  |  |  |  |  |  | 40.1% (inactive) and 97.2% (inactive) and 101% (inactive) |  | 99.9% (inactive) [middle of 4 runs] |  | 50.9% (inactive) and 10.1% (inactive) and 106% (inactive) |  |  |  |  | 26.9% (inactive) and 4.29% (active) and 95.4% (inactive) |
| NC(=O)c1ccccc1OCC(O)CO (stereo not drawn) | 103% (inactive) |  | 101% (inactive) | 99.7% (inactive) | 110% (inactive) | 103% (inactive) | 94.6% (inactive) | 108% (inactive) | 94.9% (inactive) | 99% (inactive) | 104% (inactive) | 99.5% (inactive) | 103% (inactive) | 109% (inactive) | 108% (inactive) | 106% (inactive) | 117% (inactive) | 119% (inactive) | 93.6% (inactive) | 97.5% (inactive) |
| COc1ccc(/C=c2\[nH]c3nc(=O)c(N4CCOCC4)c(N)n3c2=O)cc1 |  |  |  |  | 72% [100 µM] (inactive) and 6.01% [100 µM] (active) |  |  |  |  |  |  |  |  |  |  |  |  |  |  |  |
| COc1ccc(C2c3cc4c(c(OC)c3CC3OCC(=O)C32)OCO4)cc1OC (stereo not drawn) |  |  |  |  | 46.4% [100 µM] (inactive) and -11% [100 µM] (active) |  |  |  |  |  |  |  |  |  |  |  |  |  |  |  |
| NC(=S)NS(=O)(=O)c1ccc(N)cc1 | 109% (inactive) |  | 109% (inactive) | 88.1% (inactive) | 110% (inactive) | 96.5% (inactive) | 82.8% (inactive) | 101% (inactive) | 96.5% (inactive) | 110% (inactive) | 99.4% (inactive) | 106% (inactive) | 113% (inactive) |  | 107% (inactive) | 123% (inactive) |  | 104% (inactive) | 106% (inactive) | 94.8% (inactive) |
| Cc1ccc(OCC2OC(n3cnc4nc(N)nc(Cl)c43)CC2Oc2ccc(C)cc2)cc1 (stereo not drawn) |  |  |  |  | 104% [100 µM] (inactive) and -84.6% [100 µM] (active) |  |  |  |  |  |  |  |  |  |  |  |  |  |  |  |

Reference: PubChem BioAssay (NCI)
